Composite z-score and z-score data for 24 molecules are collected here from PubChem BioAssay.

Active and inactive are the calls of the source.

Assay [1] has as its system XIP peptide (Xip251-270) binding. The assay is described as follows: XIP fragment 251-270 binding compounds – biochemical, small-molecule microarray, fluorescence 635/667 nm, 0.1 µg/mL protein, primary screen (AID 1182). Particulars: fluorescent protein binding, 635 nm, higher = more signal, called active from +8 up or from −8 down.
The subject of assay [2] is XIP peptide (Xip251-270). The assay is described as follows: compounds binding XIP fragment 251-270 – biochemical, small-molecule microarray, fluorescence 635/667 nm, 0.5 µg/mL protein, primary screen (AID 1183). The note with it: fluorescence 635 nm, higher = more signal.
Assay [3] in a line: blood-stage malaria parasite viability loss – strain 3D7, DAPI fluorescence, 100 nL, primary screen (AID 1184).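 Further: parasites grown inside human red blood cells in medium with human serum.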 Particulars: P. falciparum 3D7 growth, 3 d, higher = more signal.
Assay [4] concerns the target Homeobox protein Hox-A13 (Mus musculus) (UniProt Q62424). The assay is described as follows: disruptors of Hoxa13 oligonucleotide interaction – biochemical, fluorescence polarization, labeled oligonucleotide, primary screen (AID 1185). Particulars: Hoxa13:DNA binding, 15 min, higher = more signal, called active from +8 up or from −8 down. In general terms: Fluorescence polarisation rises when a labelled molecule tumbles more slowly, as on binding a larger partner.

Chain of Homeobox protein Hox-A13 (Mus musculus) (Q62424 whole entry, looked up): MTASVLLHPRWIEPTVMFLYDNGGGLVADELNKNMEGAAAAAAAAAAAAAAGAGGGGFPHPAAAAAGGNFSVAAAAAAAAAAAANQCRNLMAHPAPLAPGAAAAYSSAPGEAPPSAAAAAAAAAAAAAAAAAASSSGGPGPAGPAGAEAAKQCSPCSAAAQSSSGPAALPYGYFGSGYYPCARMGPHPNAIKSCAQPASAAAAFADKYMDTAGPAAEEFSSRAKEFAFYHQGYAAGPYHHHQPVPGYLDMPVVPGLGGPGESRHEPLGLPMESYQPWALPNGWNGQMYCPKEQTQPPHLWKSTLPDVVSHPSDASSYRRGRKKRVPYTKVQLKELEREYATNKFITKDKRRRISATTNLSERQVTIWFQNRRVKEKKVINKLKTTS

`O=C(NN=C1C[C@@H](O)[C@@H](O)[C@@H]2[C@@H]3C(=O)N(Cc4ccc5c(c4)OCO5)C(=O)[C@@H]3CC[C@@H]12)OCc1ccccc1`: the composite z-score in assay [1] was 0.244 (inactive); in assay [2] it was 0.0195. Also, the results for the z-score in assay [3] and in assay [4] were -1.1 and -3.09 (inactive), respectively.
The like results for `CC(C)=NOC(C)CN1CCCc2nc(C)c(C)cc21` (stereo unspecified) were, in that order, 2.19 (inactive), 0.522, -0.225 and -8.04 (active).
The like results for `CO[C@@H]1C=CCC(=O)N[C@@H](C)C(=O)OC[C@@H](NS(=O)(=O)c2ccc(C)cc2)[C@H](C)C=CCC(=O)OC[C@H]1C` were, in that order, -0.778 (inactive), 0.247, 0.251 and -1.06 (inactive).
The matching figures for `CCC1=NOC(CCC2CC(OC(=O)NCc3cccc4c3OCO4)CC3(CCCC(COC(=O)NCCc4ccc(Cl)cc4)O3)O2)C1` (stereo unspecified): 0.214 (inactive), 0.855, -0.184 and -2.58 (inactive).
`CO[C@@H]1COC(=O)CC=C[C@H](C)[C@H](OC)COC(=O)[C@@H]2CCCN2C(=O)CC=C[C@H]1C`: the results for the composite z-score in assay [1] and in assay [2] were 0.233 (inactive) and 0.607, respectively. The z-score was -1.52 in assay [3] and -1.11 (inactive) in assay [4].
The like results for `CC(C)(C)N1C(=O)[C@H]2[C@H]3[C@H](O)[C@H](O)CC(=NNC(=O)OCc4ccccc4)[C@H]3CC[C@H]2C1=O` were, in that order, -0.401 (inactive), 0.764, -1.37 and -3.42 (inactive).
The like results for `CC(C)[C@@H](OCc1ccccc1)[C@H](C)C=NO[C@@H](C)c1cn([C@H](CO)Cc2ccccc2)nn1` were, in that order, 0.334 (inactive), -0.0098, 0.949 and -5.22 (inactive).
The matching figures for `COC(=O)CC=C[C@@H](C)[C@@H](C=NOC(C)CN1CCCCc2nc(C)c(C)cc21)OC` (stereo partly specified): 0.771 (inactive), 0.444, 1 and -4.37 (inactive).
As for `CCN1C(=O)[C@H]2[C@H]3[C@H](O)[C@H](O)CC(=NO[C@H](C)c4cn([C@H](CO)Cc5ccccc5)nn4)[C@@H]3CC[C@H]2C1=O`, the composite z-score is 1.66 (inactive) in assay [1] and 0.722 in assay [2]. For the same molecule, the results for the z-score in assay [3] and in assay [4] were 1.44 and -2.36 (inactive), respectively.
As to `CCOC(=O)[C@H](CC(C)C)NC(=O)CCC1CC(OC(=O)NCc2ccc3c(c2)OCO3)CC2(CCCC(COC(=O)NCCOc3ccccc3)O2)O1` (stereo partly specified), the composite z-score in assay [1] was 0.24 (inactive); in assay [2], 0.368. Further, the z-score in assay [3] was -1.87; in assay [4] it was -6.24 (inactive).
The like results for `CC(C)=CCCC(C)=CCON=C1[C@H]2CCn3c(=O)n(-c4ccccc4)c(=O)n3[C@H]2[C@H](O)[C@@H]2O[C@H]12` were, in that order, 0.246 (inactive), 0.598, -2.23 and -4.57 (inactive).
The matching figures for `CC(C)[C@@H](OCc1ccccc1)[C@H](C)C=NOC[C@@H](O)[C@H]1O[C@@H]2OC(C)(C)O[C@@H]2[C@H]1O`: -0.12 (inactive), 0.258, -0.489 and -1.24 (inactive).
As for `C#CCCCON=C1C[C@@H](O)[C@@H](O)[C@@H]2[C@@H]3C(=O)N(C[C@@H]4CCCO4)C(=O)[C@@H]3CC[C@H]12`, the composite z-score in assay [1] is 0.241 (inactive); in assay [2] it was 0.317. For the same molecule, the z-score in assay [3] is 0.211; in assay [4], -1.28 (inactive).
The matching figures for `CCOC(=O)CCN1C(=O)[C@H]2[C@@H]3C(=CC[C@H]2C1=O)C(=O)[C@H]1O[C@H]1[C@H]3O`: -0.0103 (inactive), -0.465, -1.5 and -4.11 (inactive).
The like results for `O=C1C2=CC[C@H]3C(=O)N(C4CCCCC4)C(=O)[C@H]3[C@H]2[C@H](O)[C@@H]2O[C@H]12` were, in that order, 0.381 (inactive), -0.274, -1.98 and -5.22 (inactive).
The matching figures for `CC(CCN1CCCc2nc(C)c(C)cc21)=NO[C@H](C)c1cn([C@@H]2COC[C@H]2O)nn1`: -0.0434 (inactive), 0.588, 0.612 and -6.65 (inactive).
`O=C1CCCC=C1C(O)COCc1ccccc1` (stereo unspecified): the results for the composite z-score in assay [1] and in assay [2] were 0.253 (inactive) and 0.269, respectively. The z-score is -0.674 in assay [3] and -3.62 (inactive) in assay [4].
The matching figures for `C#CCCCON=C1[C@H]2CCn3c(=O)n(Cc4cc5c(cc4Cl)OCO5)c(=O)n3[C@H]2[C@H](O)[C@@H]2O[C@H]12`: -0.18 (inactive), 0.278, -0.579 and -0.911 (inactive).
Regarding `COc1ccc(COC(=O)NN=C2C[C@@H](O)[C@@H](O)[C@@H]3[C@@H]4C(=O)N(Cc5ccccc5)C(=O)[C@@H]4CC[C@@H]23)cc1`, the composite z-score in assay [1] is -0.662 (inactive); in assay [2], 0.0404. Also, the z-score was 0.0711 in assay [3] and 0.19 (inactive) in assay [4].
In the case of `CCOC(=O)CCN1C(=O)[C@H]2[C@H]3[C@H](O)[C@H](O)CC(=NOCC=C(C)CCC=C(C)C)[C@H]3CC[C@H]2C1=O`, the composite z-score was -0.322 (inactive) in assay [1] and -0.206 in assay [2]. For the same molecule, the z-score in assay [3] was 0.241; in assay [4], 0.765 (inactive).
As for `CON=C(C)CCC(=O)OC[C@H]1O[C@H](C#Cc2ccccc2)C=C[C@@H]1Oc1ccc(C)cc1`, the figures for the composite z-score in assay [1] and in assay [2] were 0.177 (inactive) and 0.627, respectively. Further, the results for the z-score in assay [3] and in assay [4] were -0.306 and -4.45 (inactive), respectively.
The like results for `C=CCOCC1CN2[C@@H](CC[C@@H](C)[C@@H]2c2ccc(Br)cc2)C(=O)O1` (stereo partly specified) were, in that order, 0.0364 (inactive), -0.104, 1.72 and -0.43 (inactive).
The like results for `COc1ccc(O[C@H]2C=C[C@@H](c3ccccc3)O[C@@H]2CO)cc1` were, in that order, 0.0493 (inactive), 0.546, -0.672 and -1.6 (inactive).
The matching figures for `CC(CCN1CCCc2nc(C)c(C)cc21)=NO[C@@H](C)c1cn([C@H](CO)Cc2ccccc2)nn1`: 0.51 (inactive), 0.244, 0.221 and -0.829 (inactive).
